# Only a selection was taken, and hits are over-represented in it overall.
# KDM5B inhibitor – Primary screen for KDM5B Histone Demethylases FDH-coupled qHTS | Lysine-specific demethylase 5B (Homo sapiens), Q9UGL1 | KDM5B demethylase, FDH-coupled NADH fluorescence (FDH is formaldehyde dehydrogenase) | Potency, µM (doses to about 57.7 µM), usual class: inhibitors | 220,000 compounds, 2.6% hits; active = well fitted inhibition curve with a large enough effect; note: 0% is about no effect; nearly all actives have a fitted effect of over 70% in size
# Target sequence (Q9UGL1 whole entry, looked up): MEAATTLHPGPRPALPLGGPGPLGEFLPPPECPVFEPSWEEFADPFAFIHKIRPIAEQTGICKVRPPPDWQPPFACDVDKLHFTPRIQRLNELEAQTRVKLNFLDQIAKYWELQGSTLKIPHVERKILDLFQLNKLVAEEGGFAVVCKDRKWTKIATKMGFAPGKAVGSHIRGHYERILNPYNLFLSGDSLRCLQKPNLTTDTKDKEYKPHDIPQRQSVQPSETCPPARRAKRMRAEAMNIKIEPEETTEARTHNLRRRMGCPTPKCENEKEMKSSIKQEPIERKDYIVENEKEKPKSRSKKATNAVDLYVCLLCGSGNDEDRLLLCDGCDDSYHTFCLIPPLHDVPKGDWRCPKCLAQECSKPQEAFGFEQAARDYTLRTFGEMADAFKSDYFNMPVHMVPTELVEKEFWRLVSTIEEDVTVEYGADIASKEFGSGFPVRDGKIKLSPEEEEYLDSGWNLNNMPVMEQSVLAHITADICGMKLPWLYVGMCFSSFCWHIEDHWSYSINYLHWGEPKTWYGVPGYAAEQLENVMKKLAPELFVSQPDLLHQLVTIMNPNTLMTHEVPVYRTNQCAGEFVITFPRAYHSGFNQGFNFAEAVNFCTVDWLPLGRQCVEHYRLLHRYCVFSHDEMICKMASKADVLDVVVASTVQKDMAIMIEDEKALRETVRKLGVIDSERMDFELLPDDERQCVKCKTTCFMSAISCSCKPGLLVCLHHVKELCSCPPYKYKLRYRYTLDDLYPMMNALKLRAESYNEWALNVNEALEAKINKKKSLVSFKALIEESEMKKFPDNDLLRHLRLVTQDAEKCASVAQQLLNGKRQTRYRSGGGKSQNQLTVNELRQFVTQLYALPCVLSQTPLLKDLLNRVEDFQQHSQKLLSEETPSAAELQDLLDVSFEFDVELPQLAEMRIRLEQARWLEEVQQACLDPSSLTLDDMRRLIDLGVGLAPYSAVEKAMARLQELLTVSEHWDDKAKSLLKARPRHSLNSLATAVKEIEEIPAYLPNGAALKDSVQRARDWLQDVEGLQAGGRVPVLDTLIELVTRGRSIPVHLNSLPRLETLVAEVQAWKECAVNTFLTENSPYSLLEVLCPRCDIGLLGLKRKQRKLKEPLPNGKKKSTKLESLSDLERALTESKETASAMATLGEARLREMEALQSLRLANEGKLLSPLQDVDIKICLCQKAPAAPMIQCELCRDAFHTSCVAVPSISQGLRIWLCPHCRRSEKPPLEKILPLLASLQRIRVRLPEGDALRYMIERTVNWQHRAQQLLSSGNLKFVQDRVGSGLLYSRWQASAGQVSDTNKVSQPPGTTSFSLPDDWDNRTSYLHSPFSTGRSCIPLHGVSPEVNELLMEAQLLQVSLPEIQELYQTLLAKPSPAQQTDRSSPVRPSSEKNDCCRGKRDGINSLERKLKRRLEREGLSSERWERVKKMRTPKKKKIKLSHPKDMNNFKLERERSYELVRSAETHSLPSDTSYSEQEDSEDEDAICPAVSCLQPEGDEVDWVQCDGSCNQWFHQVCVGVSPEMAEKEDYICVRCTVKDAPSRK
#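 Here, H3K4me3 peptide (12.5 µM in substrate mix) is demethylated by KDM5BΔAP, 200 nM final, after 10 min compound exposure. Formaldehyde product is coupled through FDH (0.25 U/mL in mix) to NADH fluorescence; 30-min ΔRFU feeds dose-response curves.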
# An asterisk follows results filed as active; i = inactive. Potency is the fitted concentration of half-maximal effect.
SMILES,KDM5B inhibitor
CCCCNC(=O)Cc1csc2nc(C)c(-c3cc(C)n(-c4cccc(C)c4C)n3)c(=O)n12,28µM*
COc1ccc(NC(=O)COc2ccccc2C)c2cccnc12,i
O=C(c1ccc(Cl)cc1)N1CC2(CCN(CC3CCCCC3)CC2)Cc2ccccc21,i
O=C(NCc1cccn1Cc1ccc(Cl)cc1)NC12CC3CC(CC(C3)C1)C2,i
Cc1ccc(C(=O)OCCCN(C)C)cc1,i
CCc1ccc(C(=O)Oc2ccc(-c3ccccc3)cc2)cc1,i
CC1(COc2ccccc2)COc2ccc(C(=O)NCc3cccnc3)cc2N1 (stereo not given),35µM*
O=C(Oc1c2c3c(noc3c3ccccc13)C(Oc1ccc(F)cc1)=CC2=O)c1ccc(F)cc1,i
Cc1noc2c(N3CCN(C)CC3c3ccccc3)cc(-c3cccnc3)nc12 (stereo not given),i
Cc1ncnc(N2CCN(C(=O)C3CCN(C(=O)C4CC4)CC3)CC2)c1C,i
O=C(NCc1cccc(OC(F)F)c1)c1cccc(-n2cnnn2)c1,i
Cc1noc(-c2ccc(NCc3ccccc3)c([N+](=O)[O-])c2)n1,i
COc1cccc(CCC(=O)N2CCCC(c3[nH]ccc3C(N)=O)C2)c1 (stereo not given),i
CCOc1ccccc1CNC(=O)c1c(C)noc1-c1ccc2c(c1)OCO2,28µM*
Cc1noc(C)c1-c1cc2cc(CO)oc2c(-c2ccc(F)c(Cl)c2)n1,32µM*
COc1cc(/C=C/C(=O)c2cc3ccccc3o2)c2c(c1)CC(C)O2 (stereo not given),i
CCCNC(=O)N(C1CCOCC1)C1CCN(S(=O)(=O)c2ccc(C)cc2C)CC1,i
CCc1sc(C(=O)NCC(C)C)cc1C,i
CN1Cc2nc(-c3cc(F)cc(F)c3)ccc2OCC1=O,i
O=C(Cn1ccn2nc(-c3ccccc3)c(CO)c2c1=O)NCCc1ccc(Cl)cc1,28µM*
Cc1cccc(C(=O)NCCC(=O)NC2CCCC2)c1,i
CC(C)(Oc1nn(CCN2CCOCC2)c2ccccc12)C(=O)NCc1ccncc1,i
CCCc1c(C)nc2c(C)cccc2c1SCC(=O)O,i
Cc1ccc(C(=NC(=O)c2cccs2)c2ccccc2)cc1,i
COc1cccc(-c2cc(-c3cn[nH]c3)c3cncn3c2)c1,40µM*
SMILES,KDM5B inhibitor
O=C1NCC2(CCN(C(=O)c3ccc4c(c3)OCO4)CC2)Oc2ccccc21,i
NCC1Cn2cccc2CN1Cc1ccccc1 (stereo not given),16µM*
CCC(Sc1nc2ccncc2[nH]1)C(=O)Nc1cc(C)ccc1C (stereo not given),i
Cc1cccc(NC(=O)C(C)OC(=O)c2cc[n+]([O-])cc2)c1 (stereo not given),i
CN(C)c1ccc(C#N)cc1,i
O=c1c2nc(-c3ccccc3)ccc2ncn1Cc1ccccn1,40µM*
Cc1ccc(-c2ccc(C(=O)O)n2C)cc1,i
CCc1ccc(S(=O)(=O)c2nnn3c2nc(N2CCOCC2)c2ccccc23)cc1,i
O=C(CN1CCN(c2ccc(C(F)(F)F)cn2)CC1)NC1CCS(=O)(=O)C1 (stereo not given),i
COCCn1c(SCC(=O)c2ccc3c(c2)OCCCO3)nnc1-c1ccc(Cl)cc1,i
CC1(C(=O)NCc2ccccc2)COCc2cnc(Nc3ccccc3)nc21 (stereo not given),i
CCn1c(CNC(=O)c2ccccc2OC)nnc1SCC(=O)c1ccc(OC)cc1,i
Cc1noc(-c2ccccc2Cl)c1C(=O)NCCOc1ccccc1,i
CCOC(=O)C1(C)C=C(Nc2ccc(F)cc2)C(=O)N1c1ccc(F)cc1 (stereo not given),i
CC(C)=CC1C(C(=O)NCc2ccccc2OC(F)F)C1(C)C (stereo not given),i
Cc1ccc2c(=O)cc(C(=O)Nc3cccnc3)oc2c1C,i
CN1C(=O)[C@@H]2C[C@@H](CN2Cc2ccc(OC(F)(F)F)cc2)Oc2ccccc21,i
Cc1oc(-c2ccccc2)nc1CC(=O)NC1CCCCNC1=O (stereo not given),i
CCOC(=O)N1CCN(C(=O)c2ccc(N3C(=O)CCS3(=O)=O)cc2Cl)CC1,i
Cc1cc(C)cc(NC(=O)Cn2c(N3CCN(c4ccccc4)CC3)nc(C)cc2=O)c1,i
CCC(C)NC(=O)N1CC(Oc2ccccc2-c2nc(-c3ccccc3)no2)C1 (stereo not given),i
CCn1cc(S(=O)(=O)Nc2cc(Cl)cc(Cl)c2)cn1,i
CN1c2cccnc2CN(Cc2ccccn2)CC[C@H]1CO,i
O=C(NC1CCCN(c2cc(-c3ccccc3)[nH]n2)C1)c1ccsc1 (stereo not given),i
c1ccc(-c2[nH]nc3ncc(-c4cn[nH]c4)nc23)cc1,45µM*
SMILES,KDM5B inhibitor
COc1ccccc1C(=O)N1CCCn2nc(C)c(-c3ccccc3N3CCCC3)c21,13µM*
COc1ccc(CN[C@H]2[C@H](O)[C@@H](N3CCN(c4ccccc4OC)CC3)[C@@H]3OC[C@H]2O3)cc1,i
COC(=O)c1c(-c2ccc(C)cc2)csc1NC(=O)c1ccoc1C,i
O=C1NC2(CCCN([S+](=O)([O-])c3ccsc3)C2)COc2ccccc21 (stereo not given),32µM*
O[C@@H]1CC(CNC2CCC2)(COc2cccnc2)C[C@@H]1O (stereo not given in full),i
CCc1noc(-c2nc(-c3ccc(OC)c(OC)c3)no2)n1,i
OCC1(Cc2ccccc2F)CCCN(c2nccc(C(F)(F)F)n2)C1 (stereo not given),25µM*
O=C(COC(=O)c1cc(=O)[nH]c2ccccc12)c1cccc2ccccc12,i
Fc1ccccc1COc1ccc(Br)cc1CNc1nn[nH]n1,i
CNC(=O)c1ccc(OCc2nc(C(C)C)no2)cc1,i
CCCCCCCC1C(=O)CC(c2ccccc2)NC1c1ccccc1 (stereo not given),i
CCCN1CCN(CCNC(=O)c2cn3ccnc(-c4ccc(OC)cc4)c3n2)CC1,20µM*
Cc1ccc2c(C(=O)NCc3ccc(Cl)nc3)cnn2c1,40µM*
Cc1ccc(C)c(NC(=O)CCc2c(C)[nH]n(-c3ccc(F)cc3)c2=O)c1,i
O=C(C1Cn2cccc2C(=O)N1Cc1ccccc1)N1CCN(c2ncccn2)CC1 (stereo not given),18µM*
COc1ccc(-c2ccc3ncc(Nc4cccnc4OC)n3n2)cn1,i
O=C(CSc1nnnn1C1CC1)c1c[nH]c2ccccc12,i
Cc1noc2c(NC3CCOCC3)cc(-c3ccsc3)nc12,i
COc1cccc(-c2nc3cc4c(cc3cc2CN2CCOCC2)OCO4)c1OC,i
C=C(C)CSc1nc2c(c(=O)[nH]c(=O)n2C)n1CCCc1ccccc1,i
Cc1cnc(CCNS(=O)(=O)Cc2ccccc2F)n1C(C)C,i
COc1cccc(C(=O)Nc2oc3ccc(Cl)cc3c(=O)c2-c2ccccc2)c1,i
Cc1ccc(Cn2cc(-c3ccncc3)cc2C(=O)NC2CC2)cc1,i
CCOc1cc(/C=C2/NC(=O)NC2=O)cc(I)c1OCC,i
C#CCN(C)C(=O)CC1COc2ccc(C(=O)NCCOC)cc2N1C (stereo not given),32µM*
O=C(c1ccc2c(c1)OCO2)N1CCC(c2nnc3n2CCNC3)CC1,50µM*
CC(=O)Nc1cccc(-c2nc3cc(C)ccc3o2)c1C,i
CC(NC(=O)c1cccc(S(=O)(=O)Nc2ccc3c(c2)OCO3)c1)c1ccc2c(c1)OCCO2 (stereo not given),i
Cc1cc(F)ccc1OC1CN(Cc2ccc(N(C)C)cc2)C1,i

# Screens as filed in PubChem.
